The whole screen tested about 2,100 compounds, of which about 210 (10%) were called active. Inconclusive results (about 53%) are left out. Some of the results follow. A number with no mark means an inactive call. The call rests on the fitted dose curve; in most records, active means well fitted inhibition curve with a large enough effect; inconclusive means small, poorly fitted or top-dose-only effect, or effect the other way; inactive means no such curve, though single readings can be large or run the other way.
Potency means the concentration at half of the fitted maximal effect.

A short description of this assay: IN Cell qHTS Assay for Inhibitors of the mTORC1 Signaling Pathway in MEF (Tsc2-/-, p53-/-) Cells: Sytravon. Further: nearly all actives have a fitted effect of over 60% in size.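 On activity, negative = inhibition: plate controls were DMSO wells for no effect and 7.5 nM rapamycin full pathway inhibition for full effect.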 To be noted: phospho-rpS6 immunofluorescence, 24 h; series mostly up to 38.3 µM; activity, negative = inhibition: at the top concentration. In a few lines:
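Tsc2-/-, p53-/- MEFs (empty-vector) treated with compound 24 h at 37 degree Celsius, then fixed and stained for phospho-rpS6 Ser235/236 (Alexa-488) plus Hoechst. Reported as % positive cells, thresholds set against 7.5 nM rapamycin and DMSO wells.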
(In general: Quantitative high-throughput screening tests each substance at several concentrations.)
Take `CCOC(=O)c1c(C)oc2nc(C)nc(NCc3ccc(Cl)cc3)c12`: the “activity, negative = inhibition” value is -2.13%.

Take `CC(=O)Nc1ccc(NC(=O)c2nc(S(=O)(=O)Cc3ccc(F)cc3)ncc2Cl)cc1`: the Potency is 8.26 µM (active).

Turning to `CCCCOc1cccc(C(=O)N2CCN(CCc3ccncc3)CC2)c1`, the “activity, negative = inhibition” value is -60.4%.

In the case of `COc1ccc(-c2nc(S(=O)(=O)c3ccc(C)cc3)c(N3CCCCC3)o2)cc1`, the Potency is 13.1 µM (active).

For the compound `Cc1ccc(NC(=O)C2CCCN(S(=O)(=O)c3ccc4c(c3)CCCC(=O)N4)C2)cc1Cl` (stereo unspecified), the “activity, negative = inhibition” value is 1.08%.

With `Cc1ccc(NCc2cc3cc4c(cc3n(CC(=O)Nc3ccc(C)cc3)c2=O)OCCO4)cc1`, the Potency is 4.65 µM (active).

For the compound `Cc1ccc2occ(CC(=O)Nc3ccc(Cl)c(C(F)(F)F)c3)c2c1`, the Potency was 13.1 µM (active).

In the case of `COC(=O)CN1C(=O)C(O)(CC(=O)c2ccc(F)cc2)c2ccccc21` (stereo unspecified), the “activity, negative = inhibition” value is -21.4%.

Consider `COc1cc(OC)cc(C(=O)Nc2cc3nn(-c4ccccc4)nc3cc2Cl)c1`, for which the “activity, negative = inhibition” value was -26.8%.

Take `CCCOc1ccc(CNC(=O)CCCn2nc(C)c3sc4ccccc4c3c2=O)cc1`: the “activity, negative = inhibition” value is -12.9%.

For the compound `COc1ccc(N2CCN(CC(O)COc3ccc(C)c(C)c3)CC2)cc1` (stereo unspecified), the “activity, negative = inhibition” value is 0%.

`COc1ccc(NC(=O)c2c(C)oc3ccc(O)c(CN4CCCC(C)C4)c23)cc1` (stereo unspecified): the “activity, negative = inhibition” value was -13.9%.

`O=C(NCCSc1c(-c2ccc(F)cc2)[nH]c2ccccc12)c1ccc(S(=O)(=O)N2CCOCC2)cc1`: the “activity, negative = inhibition” value is 4.61%.

For `CN(C)C1(CNC(=O)COc2ccc(C(C)(C)C)cc2)CCCCC1`, the “activity, negative = inhibition” value was -7.34%.

Take `COc1cccc(C2CC(=O)Nc3cc4c(cc32)OCCO4)c1OC` (stereo unspecified): the “activity, negative = inhibition” value is -21.4%.

Turning to `CCC(C)NC(=O)CSc1nc2cc3c(cc2c(=O)n1CCCC(=O)NCCc1ccc(OC)c(OC)c1)OCO3` (stereo unspecified), the “activity, negative = inhibition” value is -1.63%.

`Cc1ccc(NC(=O)c2cc(S(=O)(=O)N3CCc4ccccc43)ccc2F)cc1Cl`: the “activity, negative = inhibition” value is 6.25%.

As for `CCCCNC(=O)c1cc(-c2cccnc2)nc2ccc(S(=O)(=O)NCCCC)cc12`, the “activity, negative = inhibition” value was 0%.

For the compound `CC1CCCCN1CCCNC(=O)c1cc(Sc2cccc(Cl)c2)nc2ccccc12` (stereo unspecified), the “activity, negative = inhibition” value was 6.25%.

Take `CCN1CCOC(=O)C1CC(=O)Nc1ccc(C)c(Cl)c1` (stereo unspecified): the “activity, negative = inhibition” value was -10.3%.

As for `CNS(=O)(=O)c1cn(CC(=O)N2CCN(c3cccc(Cl)c3)CC2)cc1S(=O)(=O)NC`, the “activity, negative = inhibition” value is -5.97%.

As to `COCCCNC(=O)c1sc2nc(C)c(C(=O)Nc3ccc(C)cc3C)c(-c3ccc(Cl)cc3)c2c1N`, the “activity, negative = inhibition” value is -18.8%.

As for `Cc1ccccc1Cn1c(CN2CCC(C(=O)NCCN(C)C)CC2)cc2ccccc21`, the Potency was 11.7 µM (active).

For the compound `Clc1cccc(-n2ncc3c(NC4CCCCC4)ncnc32)c1`, the “activity, negative = inhibition” value is 6.25%.

Take `CCOc1cc(CNCCSc2nnnn2-c2ccccc2)ccc1OC`: the “activity, negative = inhibition” value is -2.4%.

On to `CCCCN1C(=O)c2[nH]nc(-c3ccccc3O)c2C1c1cccc(OCc2ccccc2)c1` (stereo unspecified), for which the Potency is 20.7 µM (active).

Consider `Cc1ccccc1CSCCNC(=O)C1CCN(S(=O)(=O)Cc2ccccc2)CC1`, for which the “activity, negative = inhibition” value is -21.6%.

Regarding `Fc1ccc(C(NCCc2ccccc2)c2nnc(-c3ccccc3Cl)o2)cc1` (stereo unspecified), the “activity, negative = inhibition” value was -3.75%.

With `COc1ccc(C(=O)Nc2ccc3oc(-c4ccc5ccccc5c4)nc3c2)cc1Br`, the Potency is 13.1 µM (active).

Take `COc1ccc(NC(=O)c2c(C)oc3ccc(O)c(CN4CCCCCC4)c23)cc1`: the “activity, negative = inhibition” value was -14.3%.

Regarding `Cc1nn(C)c2c1c(C(F)(F)F)cc(=O)n2CC(=O)N1CCC(C)CC1`, the “activity, negative = inhibition” value was -0.547%.

In the case of `COc1ccc(-c2cc(C(=O)Nc3cccc(O)c3)on2)cc1OC`, the “activity, negative = inhibition” value was -6.34%.

`CC(C)CCNC(=O)c1cccc(Nc2nc3ccccc3n3nnnc23)c1`: the Potency is 4.14 µM (active).

As to `CCOc1ccc(-c2oc3ccccc3c(=O)c2O)cc1OCC`, the “activity, negative = inhibition” value is -100%.

As for `Cc1oc2ccc(O)c(CN3CCCCCC3)c2c1C(=O)Nc1cccc(Cl)c1C`, the “activity, negative = inhibition” value was -13.9%.

With `Cc1n[nH]c(C)c1S(=O)(=O)N(CC(=O)Nc1ccc(C(F)(F)F)cc1)c1ccc(C(C)C)cc1`, the “activity, negative = inhibition” value is -100%.

For `Cc1ccccc1Nc1c(-c2ccc(Cl)s2)nc2cccc(C)n12`, the “activity, negative = inhibition” value was 15.5%.

In the case of `Cc1cncn1CCc1nc2c3ccccc3nc(SCC(=O)Nc3ccccc3F)n2n1`, the “activity, negative = inhibition” value is -18.2%.

With `CCN1CCOC(=O)C1CC(=O)Nc1ccc(Br)cc1` (stereo unspecified), the “activity, negative = inhibition” value is 14.1%.

As to `COC(=O)c1sc2cccc(F)c2c1S(=O)(=O)N1CCN(c2cccc(OC)c2)CC1`, the “activity, negative = inhibition” value was 0.892%.

As to `Cc1ccc(-c2noc(-c3ccccc3NC(=O)C3CC(=O)N(c4cccc(C)c4)C3)n2)cc1` (stereo unspecified), the “activity, negative = inhibition” value was 3.66%.

Take `CCc1ccc(CNC(=O)Cn2nc(-c3ccc(C)cc3)ccc2=O)cc1`: the “activity, negative = inhibition” value is 6.25%.

As for `COc1ccc(-n2nc3c(N4CCCC(C(=O)NCc5ccccc5C)C4)nnc(C)c3c2C)cc1` (stereo unspecified), the Potency was 5.85 µM (active).

Turning to `COc1ccccc1C(=O)Nc1nc2ccc(S(=O)(=O)N3CCCC3)cc2s1`, the “activity, negative = inhibition” value is 7.56%.

In the case of `CCCCOc1cccc(NC(=O)c2cccc(C(=O)Nc3cccc(OCCCC)c3)c2)c1`, the Potency is 11.7 µM (active).

On to `CCC1CCc2nc3sc(C(=O)Nc4ccc(F)c(F)c4)c(N)c3cc2C1` (stereo unspecified), for which the Potency was 5.85 µM (active).

On to `COc1ccccc1NC(=O)C1=C(C)Nc2nc(SCc3ccccc3)nn2C1c1cccs1` (stereo unspecified), for which the “activity, negative = inhibition” value was -16.2%.

`Cc1ccc(CNC(=O)CCCCCn2c(=O)c3sccc3n(CC(=O)Nc3ccc(C)c(F)c3)c2=O)cc1`: the “activity, negative = inhibition” value was -29.7%.

For the compound `Cc1scc(CN2CCN(c3ccccc3F)CC2)c1C`, the “activity, negative = inhibition” value is -3.84%.

Regarding `COc1ccc(NC(=O)c2c(C)oc3ccc(O)c(CN4CCN(Cc5ccccc5)CC4)c23)cc1Cl`, the “activity, negative = inhibition” value is -18.9%.

In the case of `O=C(Nc1nnc(-c2cc(Cl)ccc2Cl)o1)c1ccc2c(c1)OCCO2`, the “activity, negative = inhibition” value was 15.6%.

As for `CCC1CCCCN1C(=O)CSc1n[nH]c(-c2ccccc2)n1` (stereo unspecified), the “activity, negative = inhibition” value is 17.6%.

For `COc1ccc(C)cc1NC(=O)c1cc(S(=O)(=O)N2CCN(c3cccc(C)c3C)CC2)ccc1F`, the “activity, negative = inhibition” value was 6.25%.

Regarding `Cc1ccc(C)c(NC(=O)CSc2cn(CC(=O)N3CCCC3)c3ccccc23)c1`, the “activity, negative = inhibition” value was -2.42%.

Take `CCOC(=O)CSc1nc(-c2ccccc2)cc(C(F)(F)F)c1C#N`: the Potency is 9.27 µM (active).

For the compound `Cn1ncc2c(NCc3cccc(Cl)c3)ncnc21`, the “activity, negative = inhibition” value was 6.25%.

The values are drawn from PubChem BioAssay AID504465 (National Center for Advancing Translational Sciences (NCATS), 2011).
